TDP1 block: qHTS Assay for Inhibitors of Tyrosyl-DNA Phosphodiesterase (TDP1); Tyrosyl-DNA phosphodiesterase 1 (Homo sapiens), Q9NUW8; recombinant TDP1, AlphaScreen DNA substrate cleavage; Potency, µM (doses to about 130 µM), usual class: inhibitors; 0.28% of 350,000 active; AID 485290, 2010; further: nearly all actives have a fitted effect of over 40% in size
Target sequence (Q9NUW8 whole entry, looked up): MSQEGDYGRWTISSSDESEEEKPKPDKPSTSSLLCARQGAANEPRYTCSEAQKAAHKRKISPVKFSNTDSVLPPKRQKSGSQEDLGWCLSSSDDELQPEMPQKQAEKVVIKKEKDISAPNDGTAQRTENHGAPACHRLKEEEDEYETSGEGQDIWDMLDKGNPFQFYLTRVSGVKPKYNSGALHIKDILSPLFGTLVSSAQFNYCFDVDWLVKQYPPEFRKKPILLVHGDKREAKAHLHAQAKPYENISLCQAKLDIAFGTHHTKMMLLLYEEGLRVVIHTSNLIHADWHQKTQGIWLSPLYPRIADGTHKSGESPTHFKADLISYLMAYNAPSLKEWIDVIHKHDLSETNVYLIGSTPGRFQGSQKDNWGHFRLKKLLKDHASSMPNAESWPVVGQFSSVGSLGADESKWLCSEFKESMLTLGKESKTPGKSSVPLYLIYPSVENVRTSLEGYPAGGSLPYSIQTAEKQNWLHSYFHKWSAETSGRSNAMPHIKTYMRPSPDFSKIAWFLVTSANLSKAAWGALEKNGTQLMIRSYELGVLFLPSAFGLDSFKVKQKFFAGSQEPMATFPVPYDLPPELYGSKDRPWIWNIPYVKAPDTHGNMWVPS
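Enzyme-compound mixtures sat 15 min at room temperature, followed by a 5 min reaction with 15 nM final substrate and 10 min with AlphaScreen beads. Recombinant human Tdp1 was used at 1 nM final.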
ELG1 DNA repair: qHTS screen for small molecules that inhibit ELG1-dependent DNA repair in human embryonic kidney (HEK293T) cells expressing luciferase-tagged ELG1 | HEK293T ELG1-luciferase reporter, luminescence, 16 h; DNA damage induced by 5-fluorouridine | Potency, µM (top dose mostly 46.1 µM), usual class: inhibitors | 2.3% of 330,000 active | AID 504467, 2011; further: nearly all actives have a fitted effect of over 55% in size
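Luminescence from the luciferase reporter, measured 30 min after ONE-Glo reagent at room temperature, was the read-out. Beforehand, 2,000 cells per well were exposed for 16 hr at 37 °C to 5-fluorouridine together with compound or vehicle.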
TDP1 cell CPT: qHTS for Inhibitors of human tyrosyl-DNA phosphodiesterase 1 (TDP1): qHTS in cells in presence of CPT; chicken DT40 Tdp1-/-;hTDP1 cells + 20 nM CPT, ATP luminescence, 48 h; Potency, µM (doses to about 46.2 µM), hits mostly inhibitors; 12% of 420,000 active; further: nearly all actives have a fitted effect of over 55% in size
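Chicken DT40 Tdp1-/- cells complemented with human TDP1, 400 cells/well, exposed to compounds plus 20 nM camptothecin for at least 48 h at 37 C; viability read as ATP content by CellTiter-Glo luminescence.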
DT40 TDP1 no CPT: qHTS for Inhibitors of human tyrosyl-DNA phosphodiesterase 1 (TDP1): qHTS in cells in absence of CPT. DT40 Tdp1-/- hTDP1 cells, no CPT, ATP luminescence, 48 h. Potency, µM (doses to about 46.2 µM), most hits filed as inhibitors. 15% of 420,000 active. AID 686978, 2013; further: nearly all actives have a fitted effect of over 55% in size
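Chicken DT40 Tdp1-/- cells complemented with human TDP1, screened without camptothecin (DMSO vehicle only), 400 cells/well. Compounds pin-transferred, cells incubated at 37 °C for at least 48 hr. Growth read as ATP-dependent luminescence (CellTiter-Glo, 30 min at RT).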
IL1B secr inh: qHTS for Inhibitors of Inflammasome Signaling: IL-1-beta AlphaLISA Primary Screen; THP-1 LPS/ATP IL-1B secretion, AlphaLISA, 16 h; stronger effect = lower value; activity change, % at 57.5 µM; 4.7% of 360,000 active; AID 743279, 2014; in the data active means activity change below about -50%; inconclusive means mostly about -30% to -49%
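Secreted IL-1B measured by AlphaLISA bead assay after 16 h compound exposure of THP-1 cells; compounds (final up to 57.5 uM) added 1 h before LPS (250 ng/mL) and ATP (1.25 mM) stimulation; lower signal means less secretion.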
Giardia killer: Small Molecules that selectively kill Giardia lamblia: qHTS | Giardia lamblia trophozoite viability | activity change, % at 7.66 µM, hits read low | 0.15% of 340,000 active; in the data active means activity change below about -80%; inconclusive means between about -30% and that limit;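 further: parasites exposed to compound for two days anaerobically before the ATP read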
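Luminescence from cellular ATP indicates surviving trophozoites (100 cells/well) following 48 hrs anaerobic compound treatment at 37 deg C; signal develops 15-30 min at room temperature.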
A number is an active result; - = inactive; ? = inconclusive; . = no result given; ! = not active in a repeat; [ ] = remark or other dose. Sampled rows, rich in hits. Any-hit rate of the full collection: about 19%. Unless noted, the call rests on the fitted dose curve; in most records, active means well fitted curve in the direction sought with a large enough effect; inconclusive means small, poorly fitted or top-dose-only effect, or another doubt; inactive means no such curve, though single readings can be large; an effect the other way counts as inactive or inconclusive.

SMILES	TDP1 block	ELG1 DNA repair	TDP1 cell CPT	DT40 TDP1 no CPT	IL1B secr inh	Giardia killer
CCOP(=O)(c1ccccc1)c1nc(-c2ccccc2Cl)oc1N1CCCCC1 (centres undefined)	-	?	?	?	-67	-
COc1cc(OC)cc(C(=O)Oc2c(Sc3ccccc3)c(C)nn2C(C)(C)C)c1	-	.	?	?	.	.
CC(C)COc1cccc(C(=O)Nc2ccc(S(=O)(=O)N3CCOCC3)cc2)c1	-	-	?	?	-	-
CCOc1ccc(/C=C/C(=O)NCCc2ccc(OC)c(OC)c2)cc1	-	-	?	23µM	-	-
NC(=S)N/N=C1\CCOc2ccc(F)cc21	-	-	?	16µM	?	-
CCOC(=O)C1=NOC(COc2ccccc2C=O)C1 (centres undefined)	-	-	?	-	-	-
COc1cc(NC(=O)c2sc(C)nc2C)c(OC)cc1NC(=O)c1ccccc1	.	15µM	?	16µM	-	-
CCOC(=O)[C@]12CCC=C1N(Cc1ccccc1)C(=O)[C@H](CC(=O)NCc1ccccc1)C2	.	.	?	16.4µM	-	.
CCC(=O)N1CCc2cc(S(=O)(=O)NCCC(=O)Nc3cc(C)ccc3OC)ccc21	-	.	-	-	.	.
CC(C)(C)C(=O)c1sc(Nc2ccccc2)nc1N	-	?	?	?	-71	-
CCc1cccc(NC(=O)CS(=O)Cc2nc(-c3ccc(C)cc3)oc2C)c1 (centres undefined)	-	?	?	16µM	-	-
S=C(N/N=C/c1ccc(Cl)cc1)N1CCOCC1	-	?	0.0092µM	0.018µM	-	-
COc1ccc(S(=O)(=O)Nc2cccc(-c3ccc(N4CCCCCC4)nn3)c2)c(OC)c1	-	?	?	29µM	-	-
Cc1onc(-c2c(Cl)cccc2Cl)c1C(=O)OCC(=O)c1ccccc1	-	-	?	?	-	-
Clc1ccccc1-c1ccc2nccn2c1	.	.	-	-	-	.
COc1ccccc1NS(=O)(=O)c1ccc(-c2cnc(C3CC3)o2)cc1	-	?	0.73µM	0.92µM	-	-
COc1cccc(C(=O)NC(=S)Nc2ccccc2N2CCCCC2)c1	-	-	?	?	-	-
c1csc(C2=Nn3c(nnc3-c3ccncc3)SC2)c1	-	1.1µM	15µM	15µM	-75	-
COC(=O)c1cc(C(=O)Nc2nnc(C3CC3)s2)cc([N+](=O)[O-])c1	-	-	?	-	-	-
O=C(NC1CCCCCC1)c1ccc2c(c1)sc1nc(-c3ccccc3)cn12	-	.	9.2µM	16µM	.	.
COc1cc(OC)cc(C2=Cc3ccc(OC)cc3C(CC(C)=O)N2c2ccc(C#CC3(N)CCCCC3)cc2)c1 (centres undefined)	.	.	5.2µM	26µM	-	.
CC(C)CN(CCNC(=O)CN1C(=O)CSc2ccc(S(=O)(=O)N3CCOCC3)cc21)CC(C)C	-	-	18µM!	21µM!	-	-
CSc1ccc(Cn2c(C)c(C(=O)NCc3cccc(C)c3)sc2=O)cc1	.	.	23µM	?	-65	.
COCCNc1nc(NCc2ccccc2)c2cnn(C)c2n1	-	-	-	?	-	?
COc1ccc(CCNC(=O)c2cc(Sc3cccc(Cl)c3)nc3ccccc23)cc1OC	-	.	8.2µM	7.3µM	.	.
SMILES	TDP1 block	ELG1 DNA repair	TDP1 cell CPT	DT40 TDP1 no CPT	IL1B secr inh	Giardia killer
Cc1cc(Br)c(S(=O)(=O)NCc2ccncc2)cc1C	-	?	5.8µM	7.3µM	-	-
COc1cc(/C=N/N=C(N)N)ccc1OCc1ccc(Cl)cc1	-	?	6.5µM	5.8µM	-94	-
COc1cc(-c2cc(OC)c(O)c(OC)c2)cc(OC)c1O	.	.	16µM	9.2µM	-	-
COc1ccc(-n2cc(-c3ccccc3)nc2SCC(=O)Nc2ccccc2)cc1Cl	-	.	?	?	.	.
COc1ccc(/C=C2\C(=O)N(Cc3ccc(F)cc3)CC(=O)N2Cc2ccccc2)cc1	-	?	23.1µM	25.9µM	-	-
O=C(c1cc(-c2ccc(Cl)c(Cl)c2)on1)N1CCCCCC1	-	?	?	-	-	-
COc1ccc(NS(=O)(=O)c2cccc(C(=O)NCC(c3ccccc3)N(C)C)c2)cc1 (centres undefined)	.	-	?	-	-	-
CC(=O)Nc1ccc(S(=O)(=O)N(Cc2ccco2)Cc2cc3ccccc3[nH]c2=O)cc1	-	?	?	?	-	-
COCCOC(=O)c1[nH]c2c(c1C)C(=O)CC(c1cccs1)C2 (centres undefined)	-	-	1.2µM	1.3µM	-	-
COC(=O)C1=C(C(=O)OC)[C@@H]2N(Cc3ccccc3)c3ccccc3[C@@]23C[C@@H](C(=O)OC)N(C(=O)c2ccco2)C3=N1	-[12.3 µM]	.	.	.	.	.
COc1ccc(-c2noc(C3CCCN(C(=O)Nc4ccccc4)C3)n2)cc1 (centres undefined)	-	-	26µM	?	-	-
CN(Cc1ccccc1)C(=O)CSc1nc2c(c(C(F)(F)F)n1)CCc1ccccc1-2	.	.	29.1µM	?	?	-
CCCNC(=O)CSc1cn(CC(=O)N2CCCCCC2)c2ccccc12	-	.	-	-	.	.
COc1cc2nc(SCc3ccc(C(F)(F)F)cc3)n(Cc3cccs3)c(=N)c2cc1OC	-	-	-	-	-	-
COc1ccccc1NS(=O)(=O)c1cccc(NC(=O)c2ccc3ccccc3n2)c1	-	18.4µM	20.6µM	16.4µM	-	-
O=C(c1ccco1)N1CCN(C(=O)c2ccccc2OCc2ccc(Cl)cc2)CC1	-	-	?	?	-	-
CCOc1ccccc1C1CC(=O)NC(C)=C1C(=O)OCc1ccc(C)cc1 (centres undefined)	-	.	?	16µM	.	.
Cc1ccccc1S(=O)Cc1ccc(C(=O)N2CCN(c3cccc(C)c3C)CC2)o1 (centres undefined)	-	.	0.65µM	0.82µM	.	.
O=C(c1ccc2c(c1)N(Cc1cccc(Cl)c1)C(=O)c1ccccc1S2(=O)=O)N1CCN(c2cccc(C(F)(F)F)c2)CC1	-	.	-	?	.	.
CCOC(=O)C1=C(c2ccccc2)N=c2sc(=Cc3cc(OC)c(OC)c(OC)c3)c(=O)n2C1c1cccs1 (centres undefined)	.	.	8.2µM	13µM	?	.

From PubChem
